From PubChem
Many of the other results were omitted from the sample, so hits are more common in it than they were.
MITF inh: inhibitors of MITF. AID 2240. TRPM1 promoter luciferase, luminescence, 24 h. hit rate 0.28% among 37,000. inhibition, % (no concentration beside the values); in the data active means inhibition above about 85%;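 further: human melanocyte line stably carrying TRPM1 promoter luciferase reporter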
STK33 kin inh: blocks human STK33 kinase activity; Q9BYT3; ADP-Glo luminescence, MBP substrate; inhibition, % at 12.5 µM; hit rate 0.44% among 27,000; in the data active means inhibition above about 20%
Target sequence (Q9BYT3 whole entry, looked up): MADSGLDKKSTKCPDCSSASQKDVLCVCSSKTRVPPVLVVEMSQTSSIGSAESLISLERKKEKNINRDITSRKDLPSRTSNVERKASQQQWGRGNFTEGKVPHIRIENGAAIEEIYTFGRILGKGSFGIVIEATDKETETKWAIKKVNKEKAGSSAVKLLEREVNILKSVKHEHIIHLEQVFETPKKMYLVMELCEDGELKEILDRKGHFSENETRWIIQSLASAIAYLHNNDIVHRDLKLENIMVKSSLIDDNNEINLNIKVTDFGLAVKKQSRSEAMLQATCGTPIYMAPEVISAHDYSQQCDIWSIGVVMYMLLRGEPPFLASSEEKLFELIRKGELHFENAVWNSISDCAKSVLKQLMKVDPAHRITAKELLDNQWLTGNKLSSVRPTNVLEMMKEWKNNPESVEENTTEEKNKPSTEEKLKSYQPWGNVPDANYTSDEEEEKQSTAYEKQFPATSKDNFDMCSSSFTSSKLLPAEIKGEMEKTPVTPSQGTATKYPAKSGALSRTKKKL
NOMO-1 viab: STK33 inhibitor candidate reducing NOMO-1 cell viability; NOMO-1 AML viability, CellTiter-Glo luminescence, 72 h; inhibition, % (test concentration not listed); hit rate 7.5% among 37,000; in the data active means inhibition above about 80%
p53 PUMA act: restores mutant p53 pathway signaling in SW480 cells | SW480 PUMA-promoter luciferase, p53 mutant reactivation | activation, % at 9.98 µM | hit rate 1.5% among 28,000; in the data active means activation above about 52%
Numbers without * were called inactive; ? = inconclusive; / = no result shown.

SMILES	MITF inh	STK33 kin inh	NOMO-1 viab	p53 PUMA act
C=CCN1C(=O)/C(=C/c2cc(C)n(CCOC)c2C)C(=O)NC1=S	22	/	10	/
C[C@@H]1CN([C@@H](C)CO)C(=O)c2cc(NS(=O)(=O)c3ccccc3)ccc2O[C@@H]1CN(C)Cc1ccc(-c2ccccc2)cc1	40	/	115*	/
C[C@@H]1CN([C@@H](C)CO)C(=O)c2cccc(NC(=O)CCCCCC(=O)Nc3ccccc3N)c2O[C@H]1CN(C)Cc1ccccc1	61	/	122*	/
Cc1ccccc1NC(=O)Cn1cnc2sc(C)c(C)c2c1=O	6	-1	2	-2
C[C@H](CO)N1C[C@H](C)[C@H](CN(C)Cc2ccc(C(F)(F)F)cc2)Oc2c(NC(=O)c3nc4ccccc4s3)cccc2C1=O	35	/	96*	/
C[C@@H]1CN([C@@H](C)CO)C(=O)c2cc(NC(=O)Nc3ccccc3)ccc2O[C@H]1CN(C)Cc1ccc(Cl)c(Cl)c1	?	/	124*	/
C=C1C(=O)O[C@H]2[C@H]1[C@@H](OC(=O)/C(C)=C\C)C(OC(C)=O)/C(C(=O)OC)=C\CC[C@@]1(C)O[C@H]21 (some centres not stated)	53	2	109*	/
Cc1cc(=O)[nH]c(SCCOc2ccc(Br)cc2Cl)n1	-60	-1	-10	80*
Cc1cc(=O)oc2cc(OC(C)C(=O)NCC3CCCO3)ccc12 (configuration not stated)	0	-1	24	8
CCOC(=O)C1CCN(C(=O)Nc2ccc3snnc3c2)CC1	-4	-3	106*	8
COc1cc(/C=C2\Oc3cc(O)ccc3C2=O)ccc1O	-103	78*	-2	/
CCN(CC)C(=S)SC1=CCS(=O)(=O)C1	1	/	24	/
C[C@@H]1CN([C@H](C)CO)C(=O)c2cc(NC(=O)Nc3ccc(F)cc3)ccc2O[C@@H]1CN(C)Cc1ccc(C(F)(F)F)cc1	59	/	?	/
Cc1cc(C)c(NC(=O)CN(c2cccc3ccccc23)S(C)(=O)=O)c(C)c1	0	-2	10	-1
O=C(CSC1CC(=O)N(c2ccccc2)C1=O)Nc1cccc(Br)c1 (configuration not stated)	-13	-1	-1	2
C[C@H](CO)N1C[C@H](C)[C@H](CN(C)Cc2ccc3c(c2)OCO3)Oc2ccc(NC(=O)NC3CCCCC3)cc2C1=O	4	-1	94*	-12
Cc1cccc(NC(=O)CCCC(=O)O)c1C	/	-1	/	3
CCCCCCC(=O)OC1OC(CO)C(O)C2OCC(C(=O)O)COC12 (configuration not stated)	8	-4	4	8
O=C(CC1(O)C(=O)N(Cc2ccc(Cl)c(Cl)c2)c2ccccc21)c1cccc([N+](=O)[O-])c1 (configuration not stated)	5	2	108*	-14
Cc1ccc(S(=O)(=O)NCCC(=O)Oc2ccc3c(=O)c(-c4ccc(F)cc4)coc3c2)cc1	-45	1	20	105*
CCOc1ccc(NC(=O)CSc2nc(N)c3c4c(sc3n2)COC(C)(C)C4)cc1	-17	2	-2	-1
C[C@@H]1CN([C@H](C)CO)C(=O)c2cccc(NC(=O)Nc3cccc4ccccc34)c2O[C@@H]1CN(C)Cc1ccc(C(F)(F)F)cc1	6	/	98*	/
COCCNc1ncnc2c1oc1ccccc12	-8	-1	20	4
Cc1ccnc(SCC(=O)Nc2ccc(Cl)cc2Cl)n1	-31	-4	30	52*
C[C@H](CO)N1C[C@H](C)[C@H](CN(C)Cc2ccc(C(F)(F)F)cc2)Oc2c(NC(=O)C3CCCCC3)cccc2C1=O	15	/	59	/
SMILES	MITF inh	STK33 kin inh	NOMO-1 viab	p53 PUMA act
c1ccc(-n2c(SCc3nc4ccccc4[nH]3)nnc2-c2cnccn2)cc1	14	-2	50	-12
COc1ccc(NC(=O)Nc2cccc3c2O[C@H](CN(C)Cc2ccccc2)[C@H](C)CN([C@@H](C)CO)C3=O)cc1	-17	/	33	/
C[C@H]1CN([C@@H](C)CO)C(=O)c2cccc(NC(=O)Nc3ccccc3)c2O[C@@H]1CN(C)Cc1ccc(C(F)(F)F)cc1	41	/	104*	/
C[C@@H]1CN([C@H](C)CO)C(=O)c2cccc(NC(=O)Nc3ccc(F)cc3)c2O[C@H]1CN(C)Cc1ccc2c(c1)OCO2	11	/	97*	/
Cc1cc(NC(=O)CN(c2c(C)cccc2C)S(C)(=O)=O)ccc1Br	4	1	-5	-12
O=C(COC(=O)C1CC=CCC1C(=O)OCC(=O)c1ccc(Cl)cc1)c1ccc(Cl)cc1 (configuration not stated)	4	/	45	/
CN(C)c1c(F)cc(C(=O)NC(=O)NC2=NCCS2)cc1F	/	/	/	61*
C/C=C(/C)C(=O)O[C@H]1CC(C)(C)C[C@H]2C3=CCC4[C@@]5(C)CC[C@H](O[C@@H]6O[C@H](C(=O)O)[C@@H](O[C@@H]7O[C@H](CO)[C@H](O)[C@H](O)[C@H]7O[C@@H]7O[C@H](CO)[C@@H](O)[C@H](O)[C@H]7O)[C@H](O)[C@H]6O[C@@H]6O[C@@H](C)[C@H](O)[C@@H](O)[C@H]6O)C(C)(C)C5CC[C@@]4(C)[C@]3(C)C[C@@H](O)[C@@]12CO (some centres not stated)	92*	-9	119*	/
N#Cc1c(C(F)(F)F)cc(-c2cccs2)nc1SCC(=O)Nc1sc2c(c1C#N)CCC2	56	0	74	-12
COc1cc(/C=C/C(=O)CC(=O)/C=C/c2ccc(O)c(OC)c2)ccc1O	4	117*	107*	/
O=C1/C(=C\c2c[nH]c3ccccc23)C(c2ccccc2)Oc2ccccc21 (configuration not stated)	51	/	121*	/
COc1ccc(NC(=O)Nc2nn(Cc3c(F)cccc3Cl)cc2Br)c(OC)c1	3	1	27	-31
O=c1[nH][nH]c(=O)n1CCCc1cc2cccc3ccc4cccc1c4c32	-16	2	7	/
CCn1c2ccccc2n2c(SC(C)C(=O)O)nnc12 (configuration not stated)	-6	0	17	2
O=C(COc1ccccc1)Nc1ccc2oc(-c3ccccc3)nc2c1	-9	2	41	69*
C[C@@H]1CN([C@H](C)CO)C(=O)c2cccc(NC(=O)Nc3ccc4c(c3)OCO4)c2O[C@H]1CN(C)Cc1ccc(Cl)c(Cl)c1	12	/	87*	/
